# Laboratory results as given in PubChem BioAssay AID539 (SRMLSC, 2006).
# The whole screen tested about 65,000 compounds, of which about 320 (0.49%) were called active.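 The calls were made as follows: active = top-ranked compounds by inhibition in the single 10 µM screen, taking a fixed number of the strongest; inactive = the rest, inconclusive results apart.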 The full list was thinned out, with actives kept by preference.
# Tested on: phosphomevalonate kinase (Streptococcus pneumoniae D39)
# Experiment: phosphomevalonate kinase enzyme inhibition – biochemical, mevalonate pathway, pilot trial included, primary screen (AID 539);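 also: 0% = full reaction with DMSO carrier and 100% = background rate without enzyme reaction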
# Conditions: purified PMK, PK/LDH-coupled NADH absorbance 340 nm, at 10 µM, stronger effect = higher value
# [1] = measured here: pilot screen replicates
SMILES,inhibition,inhibition [1]
Clc1ccc(Cn2ncc3c(NCc4cccnc4)ncnc32)cc1,9% (inactive),1.5%
c1ccc(CCN2CN=C(Nc3nc4ccccc4o3)NC2)cc1,7% (inactive),
COc1ccc(CCn2nnnc2C(c2ccccc2)N2CCN(C)CC2)cc1OC (configuration not stated),18% (inactive),
Nc1c(C(=O)NCc2ccccc2)nnn1Cc1cccc(Cl)c1,0% (inactive),
O=C(Nc1ccc(S(=O)(=O)N2CCCC2)cc1Cl)C1=COCCO1,14% (inactive),
CC(C)N(C(=O)Cn1c(SCC(=O)N2CCN(c3ccccc3)CC2)nc2ccccc21)C(C)C,4% (inactive),
C1=C(CCNc2ncnc3c2cnn3-c2ccccc2)CCCC1,8% (inactive),0.5%
CCc1ccccc1NC(=O)c1cccs1,7% (inactive),
Fc1c(F)c(C(F)(F)F)c(F)c(F)c1N1CCN(c2ccc3nnc(C(F)(F)F)n3n2)CC1,0% (inactive),
CCCCCOC(=O)C1=C(C)Nc2nnnn2C1c1ccc(OC)c(OC)c1OC (configuration not stated),11% (inactive),
Cc1cccc(NC(=O)c2ccc3ccccc3n2)n1,0% (inactive),0.5%
COc1cc(OC)cc(C(=O)Nc2ncc3c(n2)CC(C)(C)CC3=O)c1,11% (inactive),
O=C1c2ccccc2C(=O)N1c1ccccc1S(=O)C(F)(F)F (configuration not stated),12% (inactive),
Cc1cc(NC(=O)Cn2nc(C(F)(F)F)c3c2CCCC3)no1,3% (inactive),
CCOc1ccc2[nH]c(=O)c(CN(CCCO)C(C)=O)cc2c1,20% (inactive),
O=C(Cn1nc(Cc2cccnc2)c2ccccc2c1=O)NCC1COc2ccccc2O1 (configuration not stated),7% (inactive),
O=C(NCCCN1CCCCCC1)C1CC(=O)N(C2CCCC2)C1 (configuration not stated),12% (inactive),
O=C1CSC(=O)N1CCOCCN1C(=O)CSC1=O,8% (inactive),
Cn1c(=O)oc2cc(S(=O)(=O)N3CCC(C(=O)Nc4ccc(OC(F)(F)F)cc4)CC3)ccc21,14% (inactive),2%
c1ccc(CCn2nnnc2CN2CCN(C3CCCC3)CC2)cc1,0% (inactive),0.5%
COc1ccc(OC)c2[nH]c(=O)c(CCNC(=O)C(C)(C)C)cc12,7% (inactive),
CCC(CC)C(=O)Nc1cccc(C(=O)N2CCCC2)c1,4% (inactive),
CCC(=O)c1ccc(OCC(O)CN2CCN(c3cccc(C(F)(F)F)c3)CC2)cc1 (configuration not stated),0% (inactive),
Cc1ccccc1C(=O)Nc1cccc(-c2nnc(SCC(=O)O)n2C)c1,7% (inactive),
CCN(CC)S(=O)(=O)c1cccc(C(=O)NCC(=O)OCC(=O)NCc2ccccc2)c1,0% (inactive),

SMILES,inhibition,inhibition [1]
CC1(C)CC(=O)C=C(NC2CC(C)(C)NC(C)(C)C2)C1,8% (inactive),
Cc1ccc(C)c(NC(=O)C2CCCN2C(=O)OC(C)(C)C)c1 (configuration not stated),0% (inactive),
Cn1c(SCC(=O)N2CCOCC2)nnc1-c1ccc(NC(=O)c2ccccc2F)cc1,40% (active),
O=C(Nc1cccc2c1CCCC2)C1CCN(C(=O)NC2CCCCC2)CC1,13% (inactive),
CCOc1ccc(CNC(=O)C2CCC(=O)N2C2CCCC2)cc1OC (configuration not stated),11% (inactive),
CCc1nnc(NC(=O)CCC(=O)O)s1,0% (inactive),
CCOC(=O)C1CCN(C(=O)C2CCN(S(=O)(=O)CC)CC2)CC1,2% (inactive),
COc1ccc(C(c2nnnn2C2CCCCC2)N2CCN(c3ccccc3F)CC2)cc1 (configuration not stated),3% (inactive),
COCCNC(=O)C(C#N)c1nc2ccccc2nc1N1CCN(Cc2ccc3c(c2)OCO3)CC1 (configuration not stated),2% (inactive),
COCCN(CC(=O)Nc1ccccc1C)S(=O)(=O)c1ccc(S(=O)(=O)N2CCCC2)cc1,10% (inactive),2.5%
Cc1ccc(-c2ccc(=O)n(CC(=O)NCCCN3CCCCC3)n2)cc1,18% (inactive),
NC(=O)C1CCN(C(=O)c2ccc(C(F)(F)F)cc2)CC1,12% (inactive),
N=c1c2c3c(sc2ncn1N)CCCCC3,17% (inactive),
Cn1c(=O)c2c(nc(N3CCCCCC3)n2CC(O)COc2ccc(Cl)cc2)n(C)c1=O (configuration not stated),7% (inactive),
CCOC(=O)C1CCN(C(=O)C2CCN(S(=O)(=O)c3c(C)noc3C)CC2)CC1,11% (inactive),
CCC(C)n1[nH]c(=O)cc1N (configuration not stated),5% (inactive),
COc1ccc2[nH]c3ccc(OC)cc3c2c1,6% (inactive),
CCOC(=O)c1nnn(-c2nc(OC)nc(N(C)C)n2)c1-c1ccccc1,17% (inactive),
CC(=O)N1CCN(C(=O)Nc2cccc(C(F)(F)F)c2)CC1,17% (inactive),
COc1ccc(N(CC(=O)NC2CCCCCCC2)S(=O)(=O)c2c(C)nn(C)c2C)cc1,10% (inactive),
CCCN(c1ccc(C(C)C)cc1)S(=O)(=O)c1c(C)[nH]c(=O)[nH]c1=O,8% (inactive),
CCc1nnc(NC(=O)CSc2nnc(COc3ccc(C#N)cc3)n2-c2ccccc2)s1,4% (inactive),
COC(=O)CCSc1nccn1Cc1ccccc1,0% (inactive),
CCOC(=O)CSc1nc2c(c(=O)n(Cc3ccccc3Cl)c(=O)n2C)n1C,5% (inactive),
CCOC(=O)Cc1csc(NC(=O)C(C)(C)C)n1,4% (inactive),

SMILES,inhibition,inhibition [1]
Fc1ccc2nc(Nc3nc4c(s3)CCCC4)sc2c1,8% (inactive),
COc1ccc(OC)c2c1sc(=NC(=O)CN1C(=O)CCC1=O)n2C,12% (inactive),
CCOc1cc2[nH]c(=S)n(CCCN3CCCC3=O)c(=O)c2cc1OCC,14% (inactive),
Cc1ccc(S(=O)(=O)N2CCN(C(=O)CCC(=O)NC3CCCc4ccccc43)CC2)cc1 (configuration not stated),21% (inactive),
O=C(CSc1nnnn1-c1ccc2c(c1)CCC2)Nc1ccc2c(c1)OCCO2,0% (inactive),
CCOC(=O)c1[nH]c2ccc(OC)cc2c1NC(=O)CCN1CCN(Cc2ccccc2)CC1,6% (inactive),
Cc1nn2c3cc(N4CCOCC4)ccc3nc2c2ccccc12,0% (inactive),
O=C(O)CCN1C(=O)CC2(CCCCC2)C1=O,12% (inactive),
C#CCN1CC(C)/C(=N/O)CC1C (configuration not stated),7% (inactive),
Cn1c(SCC(=O)Nc2cccc(O)c2)nnc1-c1ccc(S(=O)(=O)N2CCOCC2)cc1,0% (inactive),
Cc1ccc(C)n1C(Cc1ccccc1)C(=O)O (configuration not stated),7% (inactive),
COc1ccccc1NC(=O)CN1CCN(S(=O)(=O)c2ccc(Br)cc2)CC1,5% (inactive),
CCOC(=O)N1CCN(S(=O)(=O)c2cc3c(cc2C)NC(=O)CO3)CC1,14% (inactive),
Cc1nc2nc[nH]n2c(=O)c1NC(=O)c1cccc(OCC(C)C)c1,12% (inactive),
CCOC(=O)N1CCN(Cc2nc3c(c(=O)n(C)c(=O)n3C)n2Cc2ccccc2)CC1,2% (inactive),1%
COc1ccc(NC(=O)C2CCCN(S(=O)(=O)c3cccc4cccnc34)C2)cc1 (configuration not stated),8% (inactive),
CC1CCCCC1NC(=O)CCS(=O)(=O)c1cccc2nonc12 (configuration not stated),0% (inactive),
COC(=O)c1ccc(Oc2nc(Nc3ccc(F)cc3)nc(N3CCCC3)n2)cc1,4% (inactive),
COC(=O)CSc1nc(C2CC2)nc2ccccc12,15% (inactive),
CCC1CCCCN1CCCNC(=O)Cn1nc(-c2ccccc2)ccc1=O (configuration not stated),26% (active),
COc1ccccc1NC(=O)C1=C(C)NC2=C(C(=O)CCC2)C1c1ccc(C)o1 (configuration not stated),26% (active),
CCOCCCN1C(=O)CN(C2CCCCC2)C(=O)C1c1ccc(OCC)c(OC)c1 (configuration not stated),29% (active),
CCOC(=O)C1CCN(C(=O)C2CCN(S(=O)(=O)N3CCCC3)CC2)CC1,30% (active),
CCn1ncc(Br)c1C(=O)Nc1cc(C)ccc1F,6% (inactive),
N#Cc1ccccc1-n1c(N)c(C(=O)N2CCCC2)sc1=S,4% (inactive),

SMILES,inhibition,inhibition [1]
c1csc(-c2nc(-c3ccncc3)no2)c1,0% (inactive),
CC(=O)C1C(c2ccc(Cl)cc2)NC(=O)NC1(O)C(F)(F)F (configuration not stated),7% (inactive),
Cn1c(=O)[nH]c(=O)c2c1nc(Br)n2CCCCSc1nc2ccccc2o1,8% (inactive),
O=C(COc1ccc2c3c(c(=O)oc2c1)CCC3)NC1CCCCC1,15% (inactive),
COc1ccccc1N1CCN(c2nc3ccccc3n3nnnc23)CC1,7% (inactive),
CC1CCc2c(sc(NC(=O)c3ccc(Cn4cc(Br)cn4)o3)c2C(N)=O)C1 (configuration not stated),0% (inactive),
c1cnc(NC2C3CC4CC(C3)CC2C4)nc1 (configuration not stated),7% (inactive),
C=CCn1c(C)cc(C(=O)CN2C(=O)c3ccccc3C2=O)c1C,13% (inactive),
CCOc1ccc(CNC(=O)C2CC(=O)N(C3CCCC3)C2)cc1OC (configuration not stated),8% (inactive),
CCOC(=O)c1cccc(NC(=O)CN(c2ccc(C)cc2)S(=O)(=O)c2c(C)noc2C)c1,13% (inactive),
CCC1CCCCN1CCNC(=O)c1[nH]c(C)c(C(C)=O)c1C (configuration not stated),1% (inactive),
CCCCNc1nc2c(c(=O)n(C)c(=O)n2C)n1Cc1cccc(OC)c1,0% (inactive),
CCc1nnc(NC(=O)c2cccs2)s1,35% (active),
Cc1ccc(S(=O)(=O)N2CCOCC2)cc1C(=O)NCc1ccc(F)cc1,8% (inactive),
Cc1ccccc1CN1CCN(C(=O)c2cccc(F)c2)CC1,0% (inactive),2%
COc1cc(C2C(C(=O)c3sc(C)nc3C)=C(O)C(=O)N2CCN(C)C)cc(OC)c1OC (configuration not stated),17% (inactive),
CC(C)C(NC(=O)c1cccc(S(=O)(=O)N2CCOCC2)c1)C(=O)NCCc1ccccn1 (configuration not stated),11% (inactive),
COc1ccc(C2C(C(=O)Nc3ccccc3OC)=C(C)Nc3nnnn32)c(OC)c1 (configuration not stated),8% (inactive),
Cc1ccccc1-n1nnc2c(=O)oc3ccccc3c21,10% (inactive),4%
Cc1ccc(C(=O)NC2CC(C)(C)NC(C)(C)C2)c(C)c1,1% (inactive),
COc1ccc(S(=O)(=O)N2CCC(C(=O)N3CCOCC3)CC2)cc1OC,8% (inactive),
COc1ccccc1NC(=O)C1=C(C)Nc2ncnn2C1c1ccc(C)o1 (configuration not stated),3% (inactive),2.5%
